This is an account of results in PubChem BioAssay AID504834 (National Center for Advancing Translational Sciences (NCATS), 2011).

Several values for one entry are separate records, joined by “and”; a condition that tells them apart may be missing. Equal entries are not always repeated. The whole screen tested about 320,000 compounds, of which about 22,000 (6.9%) were called active. Inconclusive results (about 27%) are left out. Calls come from the whole dose curve; as a rule, active = well fitted inhibition curve with a large enough effect; inconclusive = small, poorly fitted or top-dose-only effect, or another doubt; inactive = no such curve, though single readings can be large or run the other way. This excerpt belongs to a sample that is enriched for actives. The source holds several records for some structures; these can differ, active in one and inactive in another.
% is set by controls: 0 for no effect and ±100 for the full control effect; potency is the fitted concentration of half-maximal effect.

The assay can be described thus: Primary qHTS for delayed death inhibitors of the malarial parasite plastid, 96 hour incubation. The following applies: P. falciparum luciferase reporter growth; series mostly up to 28.7 µM; activity change, negative = inhibition: at the top concentration. A digest of the protocol: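 Erythrocytes infected with luciferase-expressing P. falciparum were dispensed at 2% hematocrit and 0.05% parasitemia (final), then incubated with compounds 96 hours at 37 C in 5% CO2. Luminescence after detection reagent addition reported growth.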
`COc1ccccc1N1CCN(C(=O)CCS(=O)(=O)c2ccc3c(c2)NC(=O)C(C)S3)CC1` (centres undefined): the “activity change, negative = inhibition” value is 102% (inactive).
Turning to `Cc1cc(C)c(NC(=O)CN2C(=O)NC(Cc3ccccc3)C2=O)c(C)c1` (centres undefined), the “activity change, negative = inhibition” value is 11% (inactive).
On the same count and under the same terms, the value for `COc1ccc(S(=O)(=O)N2CCCC(C(=O)Nc3ccc(NC(=O)c4ccccn4)cc3)C2)cc1` (centres undefined) was 17% (inactive).
Consider `O=C(Nc1ccc2c(c1)OCCO2)C1CCCN(c2ncccn2)C1` (centres undefined), for which the “activity change, negative = inhibition” value was -5.17% (inactive).
With `CC(Cc1ccccc1)C(=O)N(C)Cc1ccccc1` (centres undefined), the “activity change, negative = inhibition” value is 1.33% (inactive).
Same read-out and setting: in the case of `COc1cc(C(=O)OC2CCOC2=O)c([N+](=O)[O-])cc1OC` (centres undefined) it was 15% (inactive); in that of `CCOc1ccc(N2C(=O)CSC2=NC#N)cc1`, -2.8% (inactive).
In the case of `COc1cccc(OCc2nnc3n2N=C(c2ccccc2)C(CC(=O)O)S3)c1` (centres undefined), the “activity change, negative = inhibition” value was -2.01% (inactive).
Turning to `CC(C)[C@@H]1COC(c2cccc(C3=N[C@H](C(C)C)CO3)c2)=N1`, the “activity change, negative = inhibition” value is 9.17% (inactive).
With `CC1=C(C(=O)Nc2ccccc2)SCCO1`, the “activity change, negative = inhibition” value is 17.1% (inactive).
On to `Cc1ccc(S(=O)(=O)CC(=O)Nc2sc(C)c(C)c2C(N)=O)cc1`, for which the “activity change, negative = inhibition” value is 1.09% (inactive).
Turning to `COc1ccc(-c2cc(C(=O)NCCCN3CCCC3=O)c3ccccc3n2)cc1OC`, the “activity change, negative = inhibition” value was -15.3% (inactive).
For `O=C(COC(=O)c1ccc([N+](=O)[O-])cc1Cl)NC(=O)c1ccccc1`, the “activity change, negative = inhibition” value was 28.7% (inactive).
With `Fc1ccc2c(c1)C(c1cccnc1)=NNC(c1cccs1)=N2`, the Potency is 7.38 µM (active).
For the compound `CC(NC(=O)c1cc2cc(Cl)ccc2oc1=N)c1ccccc1` (centres undefined), the “activity change, negative = inhibition” value is -10.9% (inactive).
With `CCOC(=O)c1[nH]c2c(c1-c1ccccc1)C(=O)CC(c1ccc(Cl)cc1)C2` (centres undefined), the Potency is 9.28 µM (active).
As to `Fc1ccc(OCc2nn3c(Cn4nnc5ccccc54)nnc3s2)cc1`, the “activity change, negative = inhibition” value was -28.1% (inactive).
For the compound `COc1ccccc1CNC(=O)Cn1cc2c(n1)CCCC2`, the “activity change, negative = inhibition” value was 8.68% (inactive).
For the compound `Cc1cc(C)cc(NC(=O)CN2C(=O)c3ccccc3C2=O)c1`, the “activity change, negative = inhibition” value is -16.1% (inactive).
Take `Cc1ccc(C(=O)NCC(=O)OCc2nnc(-c3ccccc3)o2)cc1`: the “activity change, negative = inhibition” value was -23.8% (inactive).
Still for that read-out and setting: in the case of `Cc1cc(NC(=O)Nc2c[nH]c(=O)[nH]c2=O)ccc1Br` it was 40.8% (inactive).
As to `COc1ccc(/C=N/n2nnnc2N)cc1OC`, the “activity change, negative = inhibition” value was 0% (inactive).
`O=C(CSc1ccc(-c2ccc(F)cc2)nn1)Nc1ccc2c(c1)OCCO2`: the “activity change, negative = inhibition” value is 2.54% (inactive).
Turning to `CCOc1ccc(C)cc1S(=O)(=O)NC1CCCCCC1`, the “activity change, negative = inhibition” value was -19.9% (inactive).
Regarding `O=C(COC(=O)c1cccs1)NCc1cccs1`, the “activity change, negative = inhibition” value was -16.4% (inactive).
Take `COc1ccc(-c2cc(C(=O)NCCCN3CCOCC3)no2)cc1`: the “activity change, negative = inhibition” value is 23.3% (inactive).
Turning to `Cn1c(N)c(C(=O)COC(=O)C23CC4CC(CC(C4)C2)C3)c(=O)n(C)c1=O`, the Potency was 14.7 µM (active).
`COC(=O)c1c(NC(=O)CN2CCN(S(=O)(=O)c3ccccc3[N+](=O)[O-])CC2)sc2c1CCC(C)C2` (centres undefined): the Potency was 9.28 µM (active).
With `COc1ccc(C(C)NC(=S)NC2CCCCC2)cc1OC` (centres undefined), the Potency was 10.4 µM (active).
In the case of `CNC(=O)c1ccc(NC(=O)c2cccc(C(F)(F)F)c2)cc1`, the “activity change, negative = inhibition” value is 6.47% (inactive).
With `COc1ccc(N2CCN(C(=O)CCNC(=O)c3ccc(Br)cc3)CC2)cc1`, the “activity change, negative = inhibition” value is -2.69% (inactive).
As to `Cn1nc(-c2ccccc2)c(-c2nc(-c3ccc(Cl)cc3)no2)c1Cl`, the “activity change, negative = inhibition” value was 13.6% (inactive).
Consider `O=C(NCc1ccccc1Cl)C1CCN(S(=O)(=O)N2CCOCC2)CC1`, for which the “activity change, negative = inhibition” value is 4.74% (inactive).
Consider `Cn1c(SCC(=O)OC2CCCCC2)nnc1-c1ccc(S(=O)(=O)N2CCCC2)cc1`, for which the Potency was 2.33 µM (active).
On to `CCOC(CNC(=O)C(=O)NCC(c1ccco1)N1CCN(c2ccc(OC)cc2)CC1)OCC` (centres undefined), for which the “activity change, negative = inhibition” value is 37.7% (inactive).
Take `O=C(c1ccc[nH]c1=S)N1CCN(S(=O)(=O)c2ccc(Br)cc2Cl)CC1`: the “activity change, negative = inhibition” value is -19.4% (inactive).
Take `COc1ccc(C)cc1NC(=O)C(OC(=O)c1cccc(S(=O)(=O)N(C)c2ccccc2)c1)c1ccccc1` (centres undefined): the “activity change, negative = inhibition” value was -11.6% (inactive).
Turning to `Cc1ccc(CNC(=O)c2cccc3c2C(=O)c2ccc(N4CCC(C)CC4)cc2S3(=O)=O)cc1`, the “activity change, negative = inhibition” value is 3.93% (inactive).
On to `CCN1C(=NCc2ccc(OC)cc2)N[C@@H](CCc2ccccc2)[C@H](C(=O)NCc2ccc(OC)cc2)[C@H]1C`, for which the Potency result was “inactive and 5.22 µM (active)”.
Take `Fc1ccc(/C=N/Nc2nc(-c3cccnc3)nc3ccccc23)cc1`: the “activity change, negative = inhibition” value was 0% (inactive).
As for `O=S(=O)(Cc1noc(-c2ccc(OC(F)(F)F)cc2)n1)c1ccc(F)cc1`, the “activity change, negative = inhibition” value is -0.67% (inactive).
In the case of `CCCCOc1ccc(-c2nnc(-c3ccco3)o2)cc1`, the “activity change, negative = inhibition” value was -0.346% (inactive).
Consider `CCC(=O)N1c2ccc(S(=O)(=O)NCc3ccco3)cc2CC1C` (centres undefined), for which the “activity change, negative = inhibition” value was 100% (inactive).
Regarding `CCn1c(=S)sc2c(=O)n(CC(=O)Nc3ccc(OC)cc3)c(C)nc21`, the “activity change, negative = inhibition” value was 40.3% (inactive).
`Cc1ccc(OCC(=O)Nc2ccc(S(=O)(=O)Nc3ccccn3)cc2)cc1`: the “activity change, negative = inhibition” value was 42.9% (inactive).
With `CCOc1ccc(C(C)=O)cc1COC(=O)CN1C(=O)NC2(CCCC2)C1=O`, the Potency is 5.22 µM (active).
Regarding `Oc1ccc(/C=N/NC2=NCCCCC2)c(O)c1`, the “activity change, negative = inhibition” value is 27.9% (inactive).
The same measure, in the same setting: the value for `O=C(Cc1ccc(Cl)cc1)NC(=S)Nc1ccccc1O` was 45.3% (inactive); that for `C=CCc1c(C)nc2cc(-c3ccccc3)[nH]n2c1=O` was 20.7% (inactive).
As for `c1ccc(-c2cc(N3CCCCC3)c3ccccc3n2)cc1`, the Potency is 9.28 µM (active).
As for `Cc1sc2nc(CSCC(=O)NC3CCCCC3)[nH]c(=O)c2c1C`, the “activity change, negative = inhibition” value was -4.04% (inactive).
For `CCc1cccc(NC(=O)C2CCCN(S(=O)(=O)c3ccc4[nH]c(=O)ccc4c3)C2)c1` (centres undefined), the “activity change, negative = inhibition” value is -7.69% (inactive).
For `O=C(NCCc1c[nH]c2ccccc12)c1cccc(Br)c1`, the “activity change, negative = inhibition” value was 38.4% (inactive).
As to `O=C(NNc1ccccc1Cl)C(O)(c1cccc(C(F)(F)F)c1)c1cccc(C(F)(F)F)c1`, the Potency was 2.62 µM (active).
With `CC(OC(=O)CCC(=O)c1ccccc1)C(=O)Nc1ccc(F)cc1` (centres undefined), the “activity change, negative = inhibition” value is 4.68% (inactive).
With `CC(C)CN(C(=O)CSc1nncn1C)C1CCS(=O)(=O)C1` (centres undefined), the “activity change, negative = inhibition” value was 45.5% (inactive).
Turning to `Cn1c(=O)c2c(nc(SCC(=O)Nc3ccccc3N3CCCCC3)n2C)n(C)c1=O`, the “activity change, negative = inhibition” value was -18.4% (inactive).
Same read-out and setting: in the case of `Cc1ccc(S(=O)(=O)NC(=O)COc2ccccc2C)cc1` it was 23.8% (inactive); in that of `CCCCOC(=O)Nc1sc2nc(C)cc(C)c2c1-n1cccc1`, 37.7% (inactive).
As for `CCc1ccc(OCC(=O)NCC(c2ccc(Cl)cc2)N2CCCCC2)cc1` (centres undefined), the “activity change, negative = inhibition” value was 19.3% (inactive).
As to `CCC1(C)Cc2c(sc3nc(SC)[nH]c(=O)c23)CO1` (centres undefined), the Potency was 9.28 µM (active).
Turning to `CNc1nc(SC)nc(N(C#N)CC(=O)OC)n1`, the Potency is 8.28 µM (active).
As for `COc1ccc(C)cc1NC(=O)NCCCCc1ccccc1`, the “activity change, negative = inhibition” value is -10.7% (inactive).
On to `Cc1ccc(NC(=O)CCN2C(=O)c3ccccc3C2=O)cc1C`, for which the “activity change, negative = inhibition” value is 89.9% (inactive).
